# Source: PubChem BioAssay
# Vif inh = HIV Vif inhibition; HEK293T cells, Vif self-association by quenched fluorescence, imaging, 24 h; inhibition, % at 7.49 µM; actives 0.35% (n = 340,000); in the data active means inhibition above about 50%, passing the limit was not always enough
# SMARCA2 act = increases SMARCA2 function in MMTV reporter cells. actives 1% (n = 370,000). activation, % at 9.1 µM. MG213 cells, MMTV-luciferase reporter, dexamethasone, overnight; in the data active means activation above about 7.8%;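 further: 0% = vehicle wells and 100% = reference activator wells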
# esBAF inh = inhibitors of esBAF chromatin remodeling in mouse ES cells; actives 2% (n = 350,000); AID 602393; reporter increase, % at 12.5 µM; Bmi1-luciferase knock-in reporter, 24 h; 100% = twice the neutral-well signal; in the data active means activation above about 40%;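 further: 0% = median of the plate's neutral control wells and 100% = double that signal; a rise in the Bmi1 reporter signal indicates esBAF inhibition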
# NadD inh = inhibitors of Staphylococcus aureus NadD | actives 0.78% (n = 360,000) | inhibition, % at 20 µM | purified NadD enzyme, colorimetric absorbance read-out; in the data active means inhibition above about 26%
# SKN-1 inh = C. elegans SKN-1 inhibition; actives 0.49% (n = 360,000); inhibition, % at 21.8 µM; C. elegans VP596 Pgst-4::GFP/RFP ratio, acrylamide-induced, 24 h; AID 624304;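 active means interference check ratio from 0.5 to 1.5 plus GFP to RFP signal ratio inhibition reaching or exceeding a fixed threshold, cut at about 30% in these data, passing the limit was not always enough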
# GRIN3A LBD mod = modulators (binders) of human NR3A ligand-binding domain. actives 2.5% (n = 340,000). NR3A LBD differential scanning fluorimetry, Tm shift; 0% = protein alone, 100% = glycine-bound protein. Tm shift relative to glycine control, % at 25 µM. AID 1259313;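 active means melting temperature shift of at least 10% of the positive control shift, at one fixed dose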
# * marks the source's active call; other numbers are inactive results; nt = no result given. Only some compounds are listed: those with a hit (about 5.2% of all), similar ones and a draw of the others.
SMILES,Vif inh,SMARCA2 act,esBAF inh,NadD inh,SKN-1 inh,GRIN3A LBD mod
O=C(N/N=C/c1ccc(O)cc1)c1ccc(NC(=O)c2ccccc2Br)cc1,6.4,2.4,13.6,5.3,-5.0,17.6*
CC(=O)c1cccc(NC(=S)NCc2ccccc2)c1,-7.4,4.1,3.6,-5.2,8.6,1.4
N#Cc1nc(-c2ccc(OCc3ccc(Cl)cc3)cc2)oc1N1CCC(C(N)=O)CC1,11.6,1.4,6.3,-3.9,12.5,27.7*
Cc1cccc(S(=O)(=O)N[C@@H]2CC[C@@H](CCn3cc(-c4ccccn4)nn3)O[C@H]2CO)c1,nt,nt,4.1,nt,nt,nt
Cc1cc(NC(=O)Cc2ccccc2)no1,-3.4,2.1,nt,-2.0,2.3,-0.5
CCN(CC(=O)Nc1c(C(=O)OC)[nH]c2ccc(Cl)cc12)c1ccc2c(c1)OCO2,-23.9,-0.4,-14.2,15.9,3.7,1.3
Cc1c(Cl)cccc1NC(=S)NC(=O)c1ccccc1,-12.9,4.6,59.7*,-1.7,6.0,nt
CC(=O)NNc1ncnc2c1cnn2-c1ccccc1,0.9,5.0,nt,1.9,19.9,-1.6
C[C@H]1CN([C@@H](C)CO)C(=O)c2cc(NC(=O)Cc3ccccc3)ccc2O[C@@H]1CN(C)C(=O)Nc1ccccc1,nt,nt,2.3,nt,nt,nt
O=c1[nH]c2ccccc2nc1/C=C/c1ccc(Cl)cc1,-1.3,1.0,45.1*,-1.2,8.6,-3.3
COc1ccc(-n2cc(C(=O)c3ccccc3O)cn2)cc1,0.9,-0.7,nt,-8.0,-0.4,1.2
O=C(NNC(=O)c1ccccc1F)c1ccc2[nH]c(=O)c(=O)[nH]c2c1,-4.0,0.9,27.2,-2.8,-3.7,-3.8
CCN(CC)c1nc(C)nc2c1sc(=S)n2C,-2.0,-1.6,nt,-1.0,17.6,-1.1
C[C@H]1CN([C@@H](C)CO)C(=O)c2cc(C3=CCCC3)cnc2O[C@H]1CN(C)Cc1ccccc1,nt,nt,0.3,nt,nt,nt
Cc1cccc(Nc2ncnc3c2cnn3C)c1,-11.7,2.3,-2.1,1.4,3.1,-1.8
COc1ccc(CN2CCN(C(c3ccc(F)cc3)c3ccc(F)cc3)CC2)c(OC)c1OC,-10.9,-4.3,-9.6,-3.7,-5.5,12.9*
Cc1ccccc1NC(=O)c1ccc2c(c1)OCCO2,-11.4,4.1,46.7*,-1.6,17.3,-0.8
c1ccc(N2CCN(c3nc4cc5c(cc4s3)OCO5)CC2)cc1,18.7,1.5,49.4*,2.7,9.5,-0.6
COC(=O)C(C(=O)OC)C(c1ccccc1)C(C(=O)c1ccccc1)[N+](=O)[O-] (stereo unspecified),53.3*,2.3,nt,-5.9,-0.6,0.5
CCCNC(=O)N1C[C@@H]2[C@H](c3ccccc31)[C@H](CO)N2Cc1cc(F)ccc1F,nt,nt,0.1,nt,nt,nt
COC(=O)c1cccc(NC(=S)Nc2ccccc2Cl)c1,-6.8,-3.1,-2.5,-0.8,13.2,-0.5
CN1c2ccc(Br)cc2[C@@H]2[C@@H](CCN2S(=O)(=O)c2ccccc2)[C@H]1CO,nt,nt,1.4,nt,nt,nt
CCNC[C@@H]1[C@H](c2ccc(-c3ccc(F)cc3)cc2)[C@H](CO)N1S(C)(=O)=O,nt,nt,-0.5,nt,nt,nt
C[C@H]1CN([C@@H](C)CO)C(=O)Cc2cc(NC(=O)NC3CCCCC3)ccc2O[C@H]1CN(C)CC1CC1,nt,nt,-4.7,nt,nt,nt
O=C(Nc1nccs1)c1cc(-c2ccccc2)nn1-c1ccccc1,1.3,-0.7,nt,-2.2,-5.6,11.5*
N#Cc1cccc(C(=O)Nc2ccc(S(=O)(=O)Nc3nccs3)cc2)c1,65.9*,-2.9,1.8,1.4,-12.3,-2.2
Cc1ccc(-c2nc3ccccc3s2)cc1NC(=S)NC(=O)/C=C/c1ccco1,-2.2,-0.8,65.3*,23.8,12.0,-2.1
C[C@@H]1CCCCO[C@@H](CN(C)Cc2ccccc2)[C@H](C)CN([C@@H](C)CO)C(=O)c2cc(NC(=O)Cc3ccccc3)ccc2O1,nt,nt,1.1,nt,nt,nt
O=C(c1cnn(-c2ccccc2)c1)c1cc(F)ccc1O,-1.6,3.2,89.3*,-2.7,-0.2,-2.0
